In assay [1] the test system is thyroid hormone receptor (rat, GH3 cells). The assay can be described thus: qHTS assay to identify small molecule agonists of the thyroid receptor (TR) signaling pathway (AID 743066; calls by dose curve).
For assay [2], the target named is Estrogen receptor (Homo sapiens) (UniProt P03372). The experiment in a line: qHTS assay to identify small molecule antagonists of the estrogen receptor alpha (ER-alpha) signaling pathway (AID 743069; active = well fitted curve in the direction sought with a large enough effect in the signal ratio in the repeat runs, not every such curve was filed as active; inconclusive = weak or mixed curves, or effect the other way; inactive = no such curve, though single readings can be large or run the other way; the % refers to the signal ratio; note: potency is the fitted concentration of half-maximal effect). The method in brief:
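ER-alpha-UAS-bla GripTite HEK293 line; 2% charcoal-stripped FBS overnight; plated, 4 hr 37C/5% CO2; cpd in DMSO + 17beta-estradiol, 18 hr 37C; LiveBLAzer B/G FRET substrate 2 hr RT; fluorescence intensity.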

Assay [3] is described as follows: qHTS assay to identify small molecule antagonists of the estrogen receptor alpha (ER-alpha) signaling pathway - cell viability counter screen (AID 743074; calls by dose curve;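 note: HEK293 cells carrying ER-alpha-UAS-bla reporter stimulated with 17beta-estradiol; nearly all actives have a fitted effect of over 45% in size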). On the technique in general: qHTS replaces the single test concentration by a dilution series.
For assay [4], the target named is Estrogen receptor (Homo sapiens) (UniProt P03372). The assay can be described thus: qHTS assay to identify small molecule agonists of the estrogen receptor alpha (ER-alpha) signaling pathway (AID 743075; calls by dose curve;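 note: HEK293 GripTite cells with ER-alpha and UAS-driven beta-lactamase reporter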).
Estrogen receptor (Homo sapiens), sequence (P03372 whole entry, looked up): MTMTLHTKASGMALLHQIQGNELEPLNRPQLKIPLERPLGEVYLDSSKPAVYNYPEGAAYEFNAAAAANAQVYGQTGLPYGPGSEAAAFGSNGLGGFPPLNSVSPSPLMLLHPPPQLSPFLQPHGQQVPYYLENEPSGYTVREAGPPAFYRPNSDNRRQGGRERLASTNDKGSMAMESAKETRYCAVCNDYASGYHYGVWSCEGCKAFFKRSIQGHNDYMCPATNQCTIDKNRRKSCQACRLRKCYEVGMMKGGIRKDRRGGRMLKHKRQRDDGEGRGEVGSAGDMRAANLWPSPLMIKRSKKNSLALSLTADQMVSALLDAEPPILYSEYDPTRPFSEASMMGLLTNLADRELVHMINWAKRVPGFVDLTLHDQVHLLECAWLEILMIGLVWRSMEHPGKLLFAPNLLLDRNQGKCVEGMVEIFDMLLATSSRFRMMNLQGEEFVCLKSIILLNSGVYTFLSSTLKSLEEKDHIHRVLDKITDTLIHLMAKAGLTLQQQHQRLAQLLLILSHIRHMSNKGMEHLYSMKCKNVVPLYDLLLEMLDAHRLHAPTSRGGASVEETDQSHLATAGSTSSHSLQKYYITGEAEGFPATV
The target is the same in assay [5]. The experiment in a line: qHTS assay to identify small molecule agonists of the estrogen receptor alpha (ER-alpha) signaling pathway using the BG1 cell line (AID 743079). Note: nearly all actives have a fitted effect of over 20% in size. Note: potency is the fitted concentration of half-maximal effect. To be noted: BG1Luc4E2 cells, ERE-luciferase agonist, 22 h; activation: at 70.3 µM (top of the series).
Assay [6] in a line: qHTS assay to identify small molecule antagonists of the estrogen receptor alpha (ER-alpha) signaling pathway using the BG1 cell line (AID 743080; calls by dose curve;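 note: BG1 cells stimulated with 17beta-estradiol alongside compound; nearly all actives have a fitted effect of over 25% in size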; note: potency is the fitted concentration of half-maximal effect). The method in brief: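 BG1-Luc-4E2 cells (endogenous full-length ER-alpha, stable 4×ERE-luciferase) were starved 5 days in phenol-red-free medium with 10% charcoal-stripped FBS, plated 24 h, then given compound plus 17beta-estradiol for 21.5 h at 37 C; ONE-Glo luminescence read after 30 min.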

Assay [7] can be described thus: qHTS assay to identify small molecule antagonists of the estrogen receptor alpha (ER-alpha) signaling pathway using the BG1 cell line - cell viability counter screen (AID 743081).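 Note: compound given together with 17beta-estradiol as the ER stimulus; nearly all actives have a fitted effect of over 45% in size.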
A short description of assay [8]: qHTS assay to identify aromatase inhibitors - cell viability counter screen (AID 743084).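 Note: cells stimulated with testosterone during compound exposure; nearly all actives have a fitted effect of over 55% in size.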 Note: potency is the fitted concentration of half-maximal effect.
Assay [9] has as its target Aryl hydrocarbon receptor (Homo sapiens) (UniProt P35869). The assay can be described thus: qHTS assay to identify small molecule that activate the aryl hydrocarbon receptor (AhR) signaling pathway (AID 743085).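 For activation: HG2L7.5c1 human HepG2 liver cells with stably integrated DRE-driven firefly reporter.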 Note: nearly all actives have a fitted effect of over 15% in size. Note: potency is the fitted concentration of half-maximal effect. The method in brief:
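Luminescence (ONE-Glo) from a dioxin-responsive-element luciferase reporter in HG2L7.5c1 HepG2 cells after 24 hr compound exposure at 37C; viability measured by CellTiter-Fluor fluorescence beforehand.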

Assay [10] can be described thus: qHTS assay to identify small molecule that activate the aryl hydrocarbon receptor (AhR) signaling pathway - cell viability counter screen (AID 743086). Note: nearly all actives have a fitted effect of over 45% in size. The method in brief: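 Cytotoxicity counter screen: CellTiter-Fluor signal (30 min, 37 C) in 4000 HepG2 cells/well carrying the DRE-luciferase reporter, following 24 h compound exposure at 37 C.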
The target in assay [11] is Peroxisome proliferator-activated receptor gamma (Homo sapiens) (UniProt P37231). The experiment in a line: qHTS assay to identify small molecule agonists of the peroxisome proliferator-activated receptor gamma (PPARg) signaling pathway (AID 743094; active = well fitted activation curve with a large enough effect in the signal ratio in the repeat runs, not every such curve was filed as active; inconclusive = weak or mixed curves, or effect the other way; inactive = no such curve, though single readings can be large or run the other way; the % refers to the signal ratio). The method in brief:
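Following 5 h plating at 37C, PPARg-bla HEK293H cells receive compound or DMSO for 17 h; fluorescence intensity is recorded after LiveBLAzer B/G loading for 1 h at room temperature.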

Assay [12] can be described thus: qHTS assay for small molecule agonists of the antioxidant response element (ARE) signaling pathway - cell viability counter screen (AID 743203; calls by dose curve; note: nearly all actives have a fitted effect of over 55% in size; note: potency is the fitted concentration of half-maximal effect). The method in brief: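 Compounds in DMSO were pinned onto ARE-bla HepG2 cells plated 5 hrs earlier at 2,000 cells/well. Sixteen hours later at 37C/5% CO2, CellTiter-Glo was added and luminescence measured after 30 min at room temperature.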

Another assay has as its target Aromatase (Homo sapiens) (UniProt P11511). The assay can be described thus: qHTS assay to identify aromatase inhibitors (AID 743083). Note: nearly all actives have a fitted effect of over 55% in size. Note: potency is the fitted concentration of half-maximal effect.
Assay [13] is described as follows: qHTS assay to identify small molecule antagonists of the peroxisome proliferator-activated receptor gamma (PPARg) signaling pathway - cell viability counter screen (AID 743194). Note: nearly all actives have a fitted effect of over 55% in size. The conditions noted are these: Potency: co-treated with 50 nM rosiglitazone unless noted. The method in brief: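 Viability was measured as CellTiter-Glo luminescence in GeneBLAzer PPARg UAS-bla HEK293H cells. These cells had been exposed 17 h at 37 C to compounds together with rosiglitazone at 50 nM final, with the beta-lactamase readout taken in the same wells.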

A short description of assay [14]: qHTS assay for small molecule agonists of the antioxidant response element (ARE) signaling pathway (AID 743202; active = well fitted activation curve with a large enough effect in the signal ratio in the repeat runs, not every such curve was filed as active; inconclusive = weak or mixed curves, or effect the other way; inactive = no such curve, though single readings can be large or run the other way; the % refers to the signal ratio; note: potency is the fitted concentration of half-maximal effect). The method, boiled down: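 Quantitative high-throughput format in HepG2 cells bearing an integrated ARE-beta-lactamase reporter. Compound exposure lasted 16 h at 37 C, and fluorescence was read 2 h after adding LiveBLAzer B/G substrate at room temperature.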

Assay [15] can be described thus: qHTS assay for small molecule activators of the heat shock response signaling pathway - cell viability counter screen (AID 743209). Note: nearly all actives have a fitted effect of over 50% in size. The method in brief: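 Counter screen for cytotoxicity in HeLa HSE-bla reporter cells. Treatment was 5 h at 37 C; viability was detected by luminescent ATP assay (CellTiter-Glo) in the same wells as the beta-lactamase read.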
Assay [16] in a line: qHTS assay to identify small molecule antagonists of the thyroid receptor (TR) signaling pathway (AID 743065). The method in brief: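 Antagonism measured as loss of luciferase signal in GH3 cells stably carrying a TRE-luciferase reporter, co-treated with compound and T3 (1 nM final) for 23.5 h at 37 C. Viability was read in the same well by CellTiter-Fluor.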
The nature of assay [17]: qHTS assay for small molecule activators of the heat shock response signaling pathway (AID 743210; active = well fitted activation curve with a large enough effect in the signal ratio in the repeat runs, with a control signal flat, not every such curve was filed as active; inconclusive = weak or mixed curves; the % refers to the signal ratio;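 note: HeLa cells with beta-lactamase reporter driven by heat shock elements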). The method, boiled down:
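HeLa HSE-bla cells, overnight plating; cpd in DMSO 5 h, 37 C; LiveBLAzer B/G FRET substrate 2.5 h RT; fluorescence intensity read.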

Assay [18] has as its target Peroxisome proliferator-activated receptor gamma (Homo sapiens) (UniProt P37231). The experiment in a line: qHTS assay to identify small molecule antagonists of the peroxisome proliferator-activated receptor gamma (PPARg) signaling pathway (AID 743191; calls by dose curve; note: nearly all actives have a fitted effect of over 30% in size). The method, boiled down: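 Beta-lactamase reporter under UAS control in HEK293H PPARg-bla cells; compound treatment 17 h at 37C. Read-out: fluorescence intensity after 1 h room-temperature incubation with LiveBLAzer B/G FRET substrate.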

Several values for one entry are separate records, joined by “and”; a condition that tells them apart may be missing. Equal values may be shown once. Activity calls are given as the source filed them. Unless noted, calls come from the whole dose curve; as a rule, active = well fitted curve in the direction sought with a large enough effect in the repeat runs; inconclusive = weak or mixed curves; inactive = no such curve, though single readings can be large; an effect the other way counts as inactive or inconclusive.

Aryl hydrocarbon receptor (Homo sapiens), sequence (P35869 whole entry, looked up): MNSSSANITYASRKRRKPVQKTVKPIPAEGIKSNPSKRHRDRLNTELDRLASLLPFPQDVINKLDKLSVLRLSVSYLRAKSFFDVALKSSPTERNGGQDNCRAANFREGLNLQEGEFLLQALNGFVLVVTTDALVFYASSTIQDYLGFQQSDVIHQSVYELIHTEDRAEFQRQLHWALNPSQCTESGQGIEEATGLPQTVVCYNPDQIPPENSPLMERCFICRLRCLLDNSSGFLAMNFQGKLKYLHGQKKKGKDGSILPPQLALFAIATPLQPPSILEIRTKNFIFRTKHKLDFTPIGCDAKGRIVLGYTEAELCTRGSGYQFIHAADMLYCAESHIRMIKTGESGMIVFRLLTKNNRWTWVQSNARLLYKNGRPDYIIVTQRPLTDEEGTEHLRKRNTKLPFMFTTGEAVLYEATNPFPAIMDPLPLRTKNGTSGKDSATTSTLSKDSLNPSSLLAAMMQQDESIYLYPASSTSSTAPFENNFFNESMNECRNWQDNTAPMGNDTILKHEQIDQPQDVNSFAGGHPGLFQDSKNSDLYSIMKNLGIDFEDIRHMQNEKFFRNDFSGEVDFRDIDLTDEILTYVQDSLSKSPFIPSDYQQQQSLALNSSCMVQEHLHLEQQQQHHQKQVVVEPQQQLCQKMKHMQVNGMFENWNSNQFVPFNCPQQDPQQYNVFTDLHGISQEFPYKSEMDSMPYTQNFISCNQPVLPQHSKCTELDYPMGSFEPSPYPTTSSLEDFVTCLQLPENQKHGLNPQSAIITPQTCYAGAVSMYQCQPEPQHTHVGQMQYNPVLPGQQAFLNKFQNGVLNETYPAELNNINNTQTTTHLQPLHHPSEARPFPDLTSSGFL
Aromatase (Homo sapiens), sequence (P11511 whole entry, looked up): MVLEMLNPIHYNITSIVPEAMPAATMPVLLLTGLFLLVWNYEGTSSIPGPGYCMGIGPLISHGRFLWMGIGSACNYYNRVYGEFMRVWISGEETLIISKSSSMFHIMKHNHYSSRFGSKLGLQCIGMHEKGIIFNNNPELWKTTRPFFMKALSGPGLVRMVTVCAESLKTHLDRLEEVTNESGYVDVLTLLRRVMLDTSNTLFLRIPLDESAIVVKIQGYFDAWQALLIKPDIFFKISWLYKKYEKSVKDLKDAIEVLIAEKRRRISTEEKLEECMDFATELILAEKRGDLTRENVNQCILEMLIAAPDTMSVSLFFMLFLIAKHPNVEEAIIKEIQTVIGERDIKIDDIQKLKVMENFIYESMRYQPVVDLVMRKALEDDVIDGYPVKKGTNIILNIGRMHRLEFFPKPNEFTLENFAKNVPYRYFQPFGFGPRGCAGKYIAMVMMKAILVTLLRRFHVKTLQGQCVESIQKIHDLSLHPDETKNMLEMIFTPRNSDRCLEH
Peroxisome proliferator-activated receptor gamma (Homo sapiens), sequence (P37231 whole entry, looked up): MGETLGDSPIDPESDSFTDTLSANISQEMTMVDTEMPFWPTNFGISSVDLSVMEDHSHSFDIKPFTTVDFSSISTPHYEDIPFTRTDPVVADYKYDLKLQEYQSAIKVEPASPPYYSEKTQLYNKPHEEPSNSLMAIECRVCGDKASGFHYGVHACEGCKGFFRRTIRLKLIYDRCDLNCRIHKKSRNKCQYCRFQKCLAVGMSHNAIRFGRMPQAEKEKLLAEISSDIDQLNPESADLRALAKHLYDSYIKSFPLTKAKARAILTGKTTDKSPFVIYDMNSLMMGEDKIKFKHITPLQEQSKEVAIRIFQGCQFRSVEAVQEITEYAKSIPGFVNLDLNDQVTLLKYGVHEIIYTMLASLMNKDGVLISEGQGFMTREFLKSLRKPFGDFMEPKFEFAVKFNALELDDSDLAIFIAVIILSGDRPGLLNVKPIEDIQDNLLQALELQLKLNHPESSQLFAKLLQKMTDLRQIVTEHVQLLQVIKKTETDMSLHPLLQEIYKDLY

As to `CCN(CC)CCc1c[nH]c2ccccc12`, the Potency result in assay [1], in [2], in [3], in assay [4], in [5] and in assay [6] was “inactive” in each case. For the same compound, the Potency entry in assay [7], in [8], in assay [9], in assay [10], in [11] and in assay [12] was “inactive” each time.
On to `CCOP(=S)(OCC)SC(CCl)N1C(=O)c2ccccc2C1=O` (configuration not stated), for which the Potency entry (in assay [1]; in assay [3]; with Aromatase (Homo sapiens); in assay [8]; in [9]; in [10]) was “inactive” each time. For the same compound, the Potency entry in [13] and in assay [15] was “inactive” each time. In addition, in [14], the Potency was 9.69 µM (active).
On to `[O]=[Cr](=[O])([OH])[O][Cr](=[O])(=[O])[OH]`, for which the Potency entry in assay [1], in assay [2], in [3], in [4], in [5] and in [6] was “inactive” each time. The Potency entry in [7], in assay [8], in [9], in [10] and in [11] was “inactive” each time. Moreover, the Potency with Aromatase (Homo sapiens) was 13.3 µM (active) and 2.46 µM (active) and 2.43 µM (active); in [12] it was 21.9 µM (active) and 30.6 µM (active).
For `CO/N=C(/C1=NOCCO1)c1ccccc1Oc1ncnc(Oc2ccccc2Cl)c1F`, the Potency in [16] is 0.863 µM (active); in assay [2], 54.9 µM [inconclusive] (active); in assay [6] it was 8.63 µM (active); with Aromatase (Homo sapiens), 54.4 µM (active); in [8], 54.4 µM (active); in assay [14], 0.544 µM (active). Also, the Potency entry in [13], in assay [12] and in [15] was “inactive” throughout.
With `Oc1ccc([C@H]2CNCc3c2ccc(O)c3O)cc1O`, the Potency entry in assay [1], in [2], in [4], in [5], in [6] and in assay [7] was “inactive” in each case. In addition, the Potency result (with Aromatase (Homo sapiens); in assay [8]; in assay [10]; in [11]; in [13]; in assay [12]) was “inactive” each time. For the same compound, the Potency result in [15] is “inactive”.
For the compound `C[C@]12Cc3cn[nH]c3C[C@@H]1CC[C@@H]1[C@@H]2CC[C@@]2(C)[C@H]1CC[C@]2(C)O`, the Potency entry in [13], in assay [12] and in [15] was “inactive” each time. The Potency in assay [14] is 26.6 µM (active).
`CCCCC(CC)COC(=O)c1ccccc1C(=O)OCC(CC)CCCC` (configuration not stated): the Potency entry in assay [1], in [2], in [4], in assay [5], in assay [6] and in assay [7] was “inactive” each time. In addition, the Potency entry (with Aromatase (Homo sapiens); in [8]; in assay [9]; in [10]; in [11]; in assay [12]) was “inactive” each time.
For the compound `O=C(N[C@H]1N=C(c2ccccc2F)c2cccc3c2N(CC3)C1=O)c1cc2ccccc2[nH]1`, the Potency in [16] is 5.96 µM (active); in [9] it was 5.31 µM (active). Further, the Potency result (in assay [1]; in assay [7]; in the assay with Aromatase (Homo sapiens); in assay [8]; in assay [13]; in assay [12]) was “inactive” in each case. Further, the Potency result in assay [15] is “inactive”.
On to `Brc1ccc(Oc2ccc(Br)cc2Br)c(Br)c1`, for which the Potency result (in assay [1]; in [3]; in assay [4]; in assay [7]; with Aromatase (Homo sapiens); in [8]) was “inactive” throughout. In addition, the Potency entry in assay [9], in [10], in [11], in assay [14] and in assay [17] was “inactive” in each case. Moreover, the Potency in assay [5] was 19.4 µM (active).
For the compound `O=C(CCCCl)c1ccc(F)cc1`, the Potency entry in assay [18], in assay [13], in [14] and in assay [15] was “inactive” each time.

These data come from PubChem BioAssay (Tox21).
